# KDM5B inhibitor – Primary screen for KDM5B Histone Demethylases FDH-coupled qHTS; Lysine-specific demethylase 5B (Homo sapiens), Q9UGL1; KDM5B demethylase, FDH-coupled NADH fluorescence (FDH is formaldehyde dehydrogenase); Potency, µM (series often up to 57.7 µM), most hits filed as inhibitors; hit rate 2.6% among 220,000; AID 1347165, 2019; active = well fitted inhibition curve with a large enough effect; also: 0% is about no effect; nearly all actives have a fitted effect of over 70% in size
# Target sequence (Q9UGL1 whole entry, looked up): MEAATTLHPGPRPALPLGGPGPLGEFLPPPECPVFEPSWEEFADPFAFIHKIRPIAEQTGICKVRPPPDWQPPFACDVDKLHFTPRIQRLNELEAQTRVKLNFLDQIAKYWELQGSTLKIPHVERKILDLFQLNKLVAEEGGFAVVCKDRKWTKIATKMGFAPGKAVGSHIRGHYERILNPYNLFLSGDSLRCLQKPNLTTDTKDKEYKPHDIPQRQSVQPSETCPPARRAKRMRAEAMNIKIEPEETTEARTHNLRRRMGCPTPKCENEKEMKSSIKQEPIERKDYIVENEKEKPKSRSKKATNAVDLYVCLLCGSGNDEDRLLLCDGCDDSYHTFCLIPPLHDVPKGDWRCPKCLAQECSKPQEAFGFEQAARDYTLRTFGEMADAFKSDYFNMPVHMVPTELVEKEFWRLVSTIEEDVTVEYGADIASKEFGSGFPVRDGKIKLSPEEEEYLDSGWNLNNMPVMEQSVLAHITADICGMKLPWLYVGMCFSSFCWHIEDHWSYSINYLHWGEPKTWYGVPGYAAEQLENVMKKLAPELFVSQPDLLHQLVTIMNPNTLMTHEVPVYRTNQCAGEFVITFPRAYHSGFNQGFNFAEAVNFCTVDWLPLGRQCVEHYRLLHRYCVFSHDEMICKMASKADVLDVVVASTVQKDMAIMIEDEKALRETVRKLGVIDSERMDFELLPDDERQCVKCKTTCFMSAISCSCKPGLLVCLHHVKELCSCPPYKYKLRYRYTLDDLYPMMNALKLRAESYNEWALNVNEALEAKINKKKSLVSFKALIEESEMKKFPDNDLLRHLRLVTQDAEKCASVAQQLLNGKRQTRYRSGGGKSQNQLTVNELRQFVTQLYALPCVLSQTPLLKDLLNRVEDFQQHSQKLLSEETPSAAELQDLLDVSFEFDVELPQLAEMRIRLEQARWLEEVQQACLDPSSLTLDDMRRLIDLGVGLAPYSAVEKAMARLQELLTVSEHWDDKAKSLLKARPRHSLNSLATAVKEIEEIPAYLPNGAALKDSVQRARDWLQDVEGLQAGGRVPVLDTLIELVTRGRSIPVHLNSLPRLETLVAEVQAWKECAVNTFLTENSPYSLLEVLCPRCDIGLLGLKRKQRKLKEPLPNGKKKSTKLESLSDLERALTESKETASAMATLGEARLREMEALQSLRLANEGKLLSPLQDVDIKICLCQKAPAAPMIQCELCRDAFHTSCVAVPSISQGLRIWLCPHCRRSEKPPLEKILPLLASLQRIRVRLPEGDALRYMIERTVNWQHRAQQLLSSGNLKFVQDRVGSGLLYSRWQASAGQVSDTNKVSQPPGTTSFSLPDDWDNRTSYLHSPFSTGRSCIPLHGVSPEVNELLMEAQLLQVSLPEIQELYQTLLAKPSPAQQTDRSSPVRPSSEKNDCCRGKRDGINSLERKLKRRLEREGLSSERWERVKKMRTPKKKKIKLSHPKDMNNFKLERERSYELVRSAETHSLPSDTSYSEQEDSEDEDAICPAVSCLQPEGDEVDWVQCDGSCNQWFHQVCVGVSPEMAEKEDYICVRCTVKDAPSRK
#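 Inhibition is measured as reduced NADH fluorescence generation from FDH coupling to formaldehyde release. Truncated KDM5BΔAP at 200 nM final acts on H3K4me3 peptide (12.5 µM in substrate mix) in pH 7.5 HEPES buffer with Tween-20, 30 min, room temperature.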
# * marks the source's active call; other numbers are inactive results; i = inactive. Many of the other results were omitted from the sample, so hits are more common in it than they were. Potency is read from the fitted curve at half-maximal effect.
SMILES,KDM5B inhibitor
Cc1ccc(-c2cc(C(=O)NCc3cnn(C)c3)c3cc(Br)ccc3n2)cc1,i
CN1C(=O)C2(CCN(S(=O)(=O)c3ccc(F)cc3)C2)c2ccccc21 (stereo not given),i
COc1ccccc1-c1nc(-c2nnn3c2COC(c2ccc(Cl)cc2)C3)no1 (stereo not given),14.1µM*
Cc1nc2cc(NC(=O)C3CCCCC3)ccc2o1,i
c1cc(-c2noc(-c3ccco3)n2)cc(-c2noc(-c3ccco3)n2)c1,i
COc1ncccc1N1CC2(COCC(=O)N(Cc3cccc(OC(F)(F)F)c3)C2)C1,7.08µM*
Cc1nn2c(c1-c1cccnc1N1CCOCC1)N(Cc1ccccc1F)CCC2,i
FC(F)(F)c1ccc(-c2n[nH]c(=S)o2)nc1,i
CC(=O)N1C[C@@H]2CCCN3CCC[C@@H]([C@H]23)[C@H]1CCCC(=O)N1CCN(c2ccc(F)cc2)CC1,i
O=C(Cn1nc(-c2ccc(Cl)cc2)c2ccccc2c1=O)Nc1ccc(Br)cc1,i
O=C1NCCCCCCN(C(=O)NCc2ccccc2)[C@H]2CCC[C@@H]12,i
CCOc1ccccc1C(=O)N1CC(c2nnc(-c3ccncc3)o2)C2(CCOCC2)C1 (stereo not given),i
O=C(NCc1ccco1)c1cc(-c2ccccc2F)cc2c1OCCN2Cc1cccnc1,28.2µM*
O=C(COC(=O)/C=C/c1cccs1)Nc1ccc(F)cc1,i
O=C(CSc1ncc(C(F)(F)F)cc1Cl)c1ccc(Br)s1,i
CCOc1ccc(CNS(=O)(=O)c2ccc(-c3coc(C)n3)cc2)cc1OC,i
Cc1ccc2c(C(=O)N3CCCCCC3)cc(NC(=O)C3CC3)cc2n1,28.2µM*
CC1(C)CC(NC(=O)CCCc2ccccc2)CC(C)(C)N1,i
Cc1nc(CCNC(=O)CC2COc3ccc(C(=O)N(C)C)cc3N2C)no1 (stereo not given),i
O=C(c1cc(Cl)ccc1F)N1CCC[C@H]1c1nc(-c2ccc(F)cc2)no1,i
CN(C)C[C@@H]1CN(C)C[C@H]1NC(=O)c1ccccc1OC(F)(F)F,i
COc1ccc(-c2nn(-c3ccccc3)cc2CN2CCOC(C)(C)C2)c(F)c1,i
O=C(NCCc1noc(C2CC2)n1)c1ccc(OC(F)(F)F)cc1,i
CCN(CC(=O)NCc1ccc(Cl)cc1)C(=O)Cc1ccccc1[N+](=O)[O-],i
Cc1noc(-c2ccc(N3CCCCC3C)c([N+](=O)[O-])c2)n1 (stereo not given),i
SMILES,KDM5B inhibitor
CN(C)CCNC(=O)c1nc2nc(-c3ccccc3)c(-c3cccnc3)cc2n1C,20µM*
O=C(Nc1ccc(F)cc1)c1nnc(CSCC(=O)N2CCN(c3ccccc3)CC2)s1,i
COCCn1c(C)nnc1-c1cc(-c2cccc(OC(F)(F)F)c2)ccn1,i
COc1ccc(CCC(=O)Nc2ccc3c(N4CCOCC4)ncnc3c2)cc1,i
CCCOCC(=O)N1CCc2onc(-c3ccc(C(F)(F)F)cc3)c2C1,i
FC(F)(F)c1cccc(CSc2ncnc3sc(-c4ccccc4)cc23)c1,i
COc1cc2c(cc1OC)C(CNC(=O)CC(C)C)N(C(=O)Nc1cccc(F)c1)CC2 (stereo not given),i
CCSC1=NC2(CCN(C(=O)NC3CCCCC3)CC2)N=C1c1ccc(C)cc1,i
Cc1cc(F)ccc1OC1CN(Cc2ccc(C#N)cc2)C1,i
COc1ccccc1N1CCN(C(=O)c2cc(-c3ccc(F)cc3)on2)CC1,i
CC(NC(=O)c1ccc2c(c1)OCO2)C(=O)N1CCN(c2ccccn2)CC1 (stereo not given),31.6µM*
Cc1ccccc1SCC(=O)N1CCc2sccc2C1c1cccs1 (stereo not given),i
Cc1ccc2nc(C)cc(C(=O)N3CCC(c4cc(CC(=O)O)[nH]n4)CC3)c2c1,i
CNC(=O)c1cc(-c2ccc(O)c(F)c2)cc2c1OCCN2Cc1cccnc1,28.2µM*
Cc1cc(CC(C)NC(=O)c2cn(C3CCC(N)CC3)nn2)n[nH]1 (stereo not given),i
CC(=O)Nc1ccc(C(=O)N2C3CCC2CN(Cc2cccnc2)C3)cc1,i
C=CCN(Cc1ccc(F)cc1)Cc1ccccc1OCC(N)=O,i
CC1(C)OC2OC(C(=O)Oc3ccccc3)C3OC(C)(C)OC3C2O1 (stereo not given),i
Cc1ccn(CC(=O)N[C@@H]2CN(c3ccncn3)C[C@H]2CN(C)C)n1,i
CCc1nnsc1C(=O)N(C)CCOc1ccccc1F,i
COc1cccc(CN2CCOC[C@H](Oc3cccnc3)C2)c1,i
O=C(CN1CCN(S(=O)(=O)c2ccc(F)cc2)CC1)N1CCCC1c1ccc2c(c1)OCCO2 (stereo not given),i
Cc1ccc(C)c(CN2C(=O)c3ccccc3S(=O)c3ccc(C(=O)NCc4ccccc4)cc32)c1 (stereo not given),i
Cc1ccc(CNC(=O)C2CCCC2)cc1,i
CSc1cccc(CNC(=O)C2CCC(=O)N(CCCN3CCCC3=O)C2)c1 (stereo not given),i
SMILES,KDM5B inhibitor
Cc1ccccc1C(=O)N(C)C1CCCc2ccccc21 (stereo not given),i
Cn1cc2c3c(cccc31)CN(C(=O)c1ccccc1Cl)CC2,i
OCc1cccc(Nc2nc(-c3ccsc3)nc3ccccc23)c1,i
Cc1cc(C)c(NC(=O)CCc2ncc(-c3ccc(Cl)cc3)o2)c(C)c1,i
CCOc1ccc(C(=O)NCCn2ccn3nc(-c4ccc(OC)cc4)cc3c2=O)cc1,8.91µM*
CCOc1ccc(-c2cc3c(=O)n(CCNC(=O)c4ccc(C#N)cc4)ccn3n2)cc1,20µM*
Cc1ccc2c(C(=O)N3CCN(C4CCCCC4)CC3)cc(NC(=O)C(C)C)cc2n1,11.2µM*
COc1ccc(CCNC(=O)C2CC2)cc1,i
Cc1ccc(-n2nnc(C(=O)OCc3ccccc3)c2C)cc1C,i
CCc1nc2c(c(-c3ccc(Cl)cc3)n1)CN(Cc1ccc(N(C)C)cc1)CC2,i
CCC(=O)N1CCc2ccc(C(=O)NC3CC3)cc21,i
CCOc1ccc(C2CC(=O)Nc3c2c(C)nn3CC(=O)O)c(OCC)c1C (stereo not given),i
CCc1ccc(CNC(=O)Cn2nc(C)c3sc(C(C)C)nc3c2=O)cc1,i
COc1ccc2cc(C(=O)N3CCN(C)CC3)[nH]c2c1,i
COc1nccnc1NC1CCN(C(=O)c2ccccc2)CC1,31.6µM*
COCCCNc1nc2c(c(=O)n(C)c(=O)n2C)n1Cc1ccc(Cl)c(Cl)c1,i
CNC(=O)[C@@H]1CN(C(=O)c2cc3ccc(OC)cc3[nH]2)C[C@H]1C1CCN(C)CC1,20µM*
CC1(COc2ccc3[nH]ccc3c2)COc2ccc(C(=O)NC3CC3)cc2N1 (stereo not given),31.6µM*
CCn1c(=O)c2ccnn2c2ccc(C(=O)NCCCOC(C)C)cc21,31.6µM*
Cc1ccc(-c2cc3c(=O)n(CCNC(=O)c4ccc(Cl)cc4)ccn3n2)c(C)c1,i
CCC(CC)NC(=O)C(=O)O,i
Cc1cc2[nH]cnc2c(NC(=O)CCc2cc3n(n2)CCNC3)c1C,i
Cc1cc(NC(=O)Cn2ccn3nc4c(c3c2=O)CCCC4)no1,25.1µM*
Cc1ccc2c(c1)N1C(=O)OC[C@@H]1CCN(Cc1cccnc1)C2,i
CNC(=O)[C@@H]1CN(C(=O)c2ccc3cc[nH]c3c2)C[C@H]1C1CCN(C)CC1,20µM*
CCOc1ccc(NC(=O)CSc2nc3c(oc4ccccc43)c(=O)n2-c2ccccc2C)cc1,i
Cc1noc2c(NCCCn3ccnc3)cc(-c3cccs3)nc12,i

# Compound activity: PubChem BioAssay, National Center for Advancing Translational Sciences (NCATS)
